Bioassay records deposited in PubChem BioAssay by National Center for Advancing Translational Sciences (NCATS).
Compounds with a hit are over-represented: about 2.3% of the library has one in this group of screens.
ATXN2 expr inh: Primary qHTS for Inhibitors of ATXN expression; HEK-293 ATXN2-luciferase reporter, luminescence, 24 h; Potency, µM (series often up to 57 µM), inactives show top-dose activity change, negative = inhibition, most hits filed as inhibitors; 360,000 compounds, 0.72% hits; AID 1745845, 2022; note: % is set by controls: 0 for no effect and ±100 for the full control effect; nearly all actives have a fitted effect of over 55% in size
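ATXN2-luciferase reporter cells (luciferase flanked by upstream and downstream ATXN2 gene portions) were treated 24 h at 37 °C with compounds at up to 57 uM. SteadyGlo luminescence gave expression; GF-AFC fluorescence gave viability.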
HepG2 viability: qHTS for Inhibitors of TGF-b: Cytotox Counterscreen. Potency, µM (series often up to 46.1 µM), for the others: at the top dose activity change, negative = cytotoxicity, hits mostly cytotoxic. HepG2 CAGA-GFP viability, ATP luminescence, 18 h. 410,000 compounds, 0.76% hits
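HepG2 CAGA-GFP cells (1000/well, DMEM with 1% FBS) received compound, then TGF-beta at 500 pg/mL final, and were incubated 18 hours at 37 degrees C. Viability was read by CellTiter-Glo luminescence. Media-only wells were set as complete cell-killing and DMSO as no toxicity.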
TGFb SMAD3 inh: qHTS for Inhibitors of TGF-b; HepG2 CAGA-GFP TGF-b/SMAD3 reporter, GFP fluorescence, 18 h; TGF-beta stimulated, 500 pg/mL final; Potency, µM (series often up to 46.1 µM), inactives show at the top dose activity, negative = inhibition, hits mostly inhibitors; 410,000 compounds, 1.2% hits; AID 588855, 2011; note: % is set by controls: 0 for no effect and ±100 for the full control effect; nearly all actives have a fitted effect of over 65% in size
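Smad-responsive CAGA-GFP expression was quantified in HEPG2 cells exposed to compounds and 500 pg/mL final TGF-beta for 18 h at 37 degrees C; unstimulated wells defined full inhibition.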
ATXN viability: Viability Counterscreen for Primary qHTS for Inhibitors of ATXN expression; Potency, µM (highest dose often 56.7 µM), actives largely listed as cytotoxic; 400,000 compounds, 0.49% hits; S2 cells (HEK-293 line with an ATXN2-luciferase reporter) viability, CellTiter-Fluor protease fluorescence, 24 h; note: nearly all actives have a fitted effect of over 40% in size
Starred values were filed as active, the others as inactive; i = inactive; ? = inconclusive; . = not tested or not shown; ! = repeats disagree; [ ] = remark or other dose. Calls come from the whole dose curve; as a rule, active = well fitted curve in the direction sought with a large enough effect; inconclusive = small, poorly fitted or top-dose-only effect, or another doubt; inactive = no such curve, though single readings can be large; an effect the other way counts as inactive or inconclusive. Potency is the fitted concentration of half-maximal effect.

SMILES	ATXN2 expr inh	HepG2 viability	TGFb SMAD3 inh	ATXN viability
CC(=O)c1cccc(NS(=O)(=O)c2ccc3[nH]c4c(c3c2)CCCCC4)c1	?	-90.0%	?	?
COc1ccc2sc(-c3ccccc3OC)c(-c3ccc(OCCN4CCOCC4)cc3)c2c1	-6.1%	0.6%	-2.0%	i
Cc1ccc(Nc2nc(NCc3ccccc3)nc3ccsc23)c(C)c1	?	-9.1%	?	?
COc1ccc(C(=O)c2sc(Nc3ccccc3)nc2N)cc1	-5.3%	-53.6%	11.2µM*	i
O=C(O)c1cccc2c1C(=O)c1ccccc1C2=O	-6.3%[11.3 µM]	-2.2%	-1.4%	i
COC(=O)C1=CN(Cc2cccs2)C=C(C(=O)OC)C1c1cccc(Cl)c1	-17.8%	10µM*	?	?
Cc1ccc(C)c2sc(N3CCN(C(=O)c4ccco4)CC3)nc12	?	-51.6%	10µM*	i
CCCCc1c(-c2ccccc2OC)ncn1Cc1cccc(-c2ccccc2)c1	28.2µM*	.	.	?
Cc1nc(-n2[nH]c3c(c2=O)CCCC3)[nH]c(=O)c1Cc1ccccc1	8.91µM*	-13.3%	-20.9%	17.8µM*
COc1ccccc1CNC(=O)C1CCCN(c2nnc(C)c3c(C)n(-c4ccccc4)nc23)C1 (stereo not drawn)	-10.4%	-52.8%	?	?
Cc1[nH]c2ccccc2c1/C=C/c1ccc2ccccc2n1	.	10µM*	0.2%	.
CN(C(=O)c1cnn(-c2ncc3c(n2)-c2ccccc2CCC3)c1C1CC1)C1CCOC1 (stereo not drawn)	.	.	.	i
CCOc1cc(CNCCSc2nnnn2C)ccc1OCc1ccc(Cl)cc1Cl	?	11.2µM*	?	i
Cc1ccccc1C(C(=O)NC1CCCCC1)N(C(=O)CNc1ccc(C#N)cc1)c1cccc(F)c1 (stereo not drawn)	3.3%	.	.	.
CC(=O)NO	0.3%	-2.8%	-1.2%	i
CCCN(Cc1cccs1)C(=O)Nc1ccc(Br)c(C)c1	.	-28.4%	11.2µM*	.
Cc1ccc(OCCn2c(C3CC(=O)N(Cc4ccc(F)cc4)C3)nc3ccccc32)c(C)c1 (stereo not drawn)	?	17.8µM*	?	?
COc1ccccc1/C=C/C(=O)OCC(=O)Nc1ccc(Cl)cn1	25.1µM*	-18.0%	-10.7%	i
COc1ccccc1-c1cc(C(F)(F)F)nc(S(=O)(=O)CCCC(=O)NC(C)C)n1	?	-22.3%	?	31.6µM*
CC(CCC(C)[n+]1cccc(C#N)c1)[n+]1cccc(C#N)c1 (stereo not drawn)	.	3.4%	20.4%	.
COc1ccc(OC)c(NC(=O)c2nc(S(=O)(=O)Cc3ccccc3F)ncc2Cl)c1	.	3.16µM*	?	.
CCOC(=O)C1=C(N)Oc2ccc3ccccc3c2C1c1cccc(O)c1 (stereo not drawn)	?	-92.7%	11.2µM*	?
CC(=O)c1cccc(NS(=O)(=O)c2ccc3[nH]c4c(c3c2)CCCCCC4)c1	-29.5%	-82.1%	?	?
Cc1ccc(SCC(c2ccccc2)N2CCN(C)CCC2=O)cc1 (stereo not drawn)	.	-6.1%	-6.1%	.
Cc1cc[n+](CCC2CCCCC2)cc1	.	-8.8%	?	.
SMILES	ATXN2 expr inh	HepG2 viability	TGFb SMAD3 inh	ATXN viability
Cc1ccc(NC(=S)NNC(=S)Nc2cccc(C(F)(F)F)c2)cc1	1.3%	-23.8%	-9.5%	i
COc1ccc(-c2cc([C@H]3[C@@H]4C=CCC[C@@]4(C)C(=O)N3Cc3ccccc3)ccc2F)cc1	-21.9%	0.9%	?	i
O=C1Nc2cc(C(=O)NCCCN3CCCC3)ccc2S/C1=C/c1ccccc1F	.	-73.1%	?	?
OC[C@H]1O[C@@H](n2cnc3c(=S)nc[nH]c32)[C@H](O)[C@@H]1O	-14.2%	.	.	?
Nc1nc(=O)n([C@H]2C[C@H](O)[C@@H](CO)O2)cc1F	0.306µM*	.	.	.
N#CC[C@H](C1CCCC1)n1cc(-c2ncnc3[nH]ccc23)cn1	24.8%	.	.	.
CN(C)CCCNC(=O)c1cc2sc3ccccc3c2s1	-32.6%	20µM*	0.0%	.
COc1cccc(CN(C)C(=O)c2cnn(-c3nccc(-c4ccc5c(c4)OCO5)n3)c2C)c1	.	.	.	i
